Results reported in PubChem BioAssay (NCI).
The panel holds about 79,000 compounds, 15% with a hit somewhere; the sample as a whole holds those more often. Values without a mark were called inactive. Activity calls are given as the source filed them. Rule as the data show it: active = growth inhibition above about 70%; inactive = the rest.

Columns and labels:
[1] = NCI Yeast Anticancer Drug Screen. Data for the rad50 strain (AID 155);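 also: 0% = growth of vehicle-only cultures of the same strain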; conditions: S. cerevisiae rad50 strain growth inhibition, stronger effect = higher value
In short: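 Cells are treated with compound, grown, and their growth is then scored against vehicle-only cultures of the same repair-deficient yeast strain.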

[2] = NCI Yeast Anticancer Drug Screen. Data for the mec2-1 strain (AID 157); conditions: S. cerevisiae mec2-1 strain, stronger effect = higher value
In short: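 Yeast mec2-1 mutant treated with compound. Readout: growth inhibition vs vehicle controls.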

[3] = NCI Yeast Anticancer Drug Screen. Data for the sgs1 mgt1 strain (AID 161);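 also: 0% = growth of cultures given vehicle only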; conditions: S. cerevisiae sgs1 mgt1 strain, stronger effect = higher value
In short: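 Inhibition of yeast growth, normalised to vehicle-treated controls, is reported for a strain bearing genetic alterations in DNA damage repair.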

[4] = NCI Yeast Anticancer Drug Screen. Data for the cln2 rad14 strain (AID 165);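 also: 0% = growth equal to vehicle treated cultures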; conditions: S. cerevisiae cln2 rad14 strain, stronger effect = higher value
In short: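 cln2 rad14 yeast strain; compound exposure; growth inhibition read vs vehicle controls.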

[5] = NCI Yeast Anticancer Drug Screen. Data for the bub3 strain (AID 167); conditions: S. cerevisiae bub3 mutant strain, stronger effect = higher value
In short: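 Part of a panel of yeast mutants defective in DNA damage repair or cell cycle regulation. Each strain is grown with compound, and inhibition is calculated relative to solvent-treated cultures.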

[6] = NCI Yeast Anticancer Drug Screen. Data for the mlh1 rad18 strain (AID 175); conditions: S. cerevisiae mlh1 rad18 strain growth inhibition, stronger effect = higher value
In short: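 Yeast w/ defined DNA-repair lesions; compound exposure; growth vs vehicle controls → % inhibition.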

[7] = at 5.0 µM (retest, dose inferred, filed as 0.5)
[8] = at 50.0 µM (retest, dose inferred, filed as 5.0)

SMILES | growth inhibition [1, 7] | growth inhibition [1, 8] | growth inhibition ([1]; at 50.0 µM) | growth inhibition [2, 7] | growth inhibition [2, 8] | growth inhibition ([2]; at 50.0 µM) | growth inhibition [3, 7] | growth inhibition [3, 8] | growth inhibition ([3]; at 50.0 µM) | growth inhibition [4, 7] | growth inhibition [4, 8] | growth inhibition ([4]; at 50.0 µM) | growth inhibition [5, 7] | growth inhibition [5, 8] | growth inhibition ([5]; at 50.0 µM) | growth inhibition [6, 7] | growth inhibition [6, 8] | growth inhibition ([6]; at 50.0 µM)
O=Nc1c(NO)c2ccccc2c2ccccc12 | 5% | 96% (active) | 99.1% (active) | -2% | 91% (active) | 96.2% (active) | -8% | 93% (active) | 97.8% (active) | 2% | 82% (active) | 85.8% (active) | -9% | 95% (active) | 98.2% (active) | 20% | 95% (active) | 98.2% (active)
COc1cc(Cc2n[nH]c(=S)n2-c2ccccc2)c(S(=O)(=O)N2CCOCC2)cc1OC | 4% | 1% | -10.2% | -2% | -5% | -5.2% | 9% | -6% | -0.7% | 1% | 0% | 82.7% (active) | -3% | 7% | -32% | -2% | -62% | 11.4%
CC12CCC(O)CC1CCC1C2CCC2(C)C(NC(=O)N(CCCl)N=O)CCC12 (stereo not given) | 6% | 74% (active) | 91.3% (active) | 2% | 78% (active) | 80.5% (active) | -205% | 84% (active) | 92.9% (active) | -1% | 35% | 65.8% | -7% | 63% | 56.8% | 46% | 94% (active) | 94.5% (active)
CS(=O)(=O)c1nnnn1-c1ccccc1 | -21% | 93% (active) | 99.2% (active) | -24% | 97% (active) | 99.5% (active) | -18% | 96% (active) | 99% (active) | -49% | 94% (active) | 97.3% (active) | -34% | 95% (active) | 99.4% (active) | -62% | 96% (active) | 99.5% (active)
CN(NC(=O)/C(=C/c1cc(Cl)cc(Cl)c1O)NC(=O)c1ccccc1)c1cnn(-c2ccccc2)c(=O)c1Cl | 15% | 43% | 52.9% | 3% | 36% | 39.2% | -4% | 45% | 59.1% | -6% | 47% | 55.6% | -13% | 43% | 60% | -7% | 62% | 67%
Fc1ccc(CSC(=S)Nc2ccc(Br)cc2)cc1 | 9% | 99% (active) | 91.2% (active) | 8% | 99% (active) | 90% (active) | 11% | 99% (active) | 94.8% (active) | -9% | 99% (active) | 56.2% | -6% | 99% (active) | 71.1% (active) | 21% | 99% (active) | 95.5% (active)
COc1ccc(NS(=O)(=O)c2ccc(F)cc2)cc1 | -21% | -3% | 95.9% (active) | 1% | -12% | 99.3% (active) | -26% | -22% | 98.5% (active) | 6% | -22% | 97.5% (active) | 6% | -21% | 97.2% (active) | -15% | -18% | 98.5% (active)
CC(=O)OCCCCCCCCCCCCCCO | -1% | 98% (active) | 50% | 0% | 99% (active) | -15.1% | -4% | 99% (active) | -1.2% | -3% | 98% (active) | -33.1% | 1% | 99% (active) | 43% | -2% | 98% (active) | 4.25%
COc1ccc(C2(O)c3ccccc3C(=O)C2c2ccccn2)cc1 (stereo not given) | 99% (active) | 10% | 99% (active) | 98% (active) | -5% | 99% (active) | 98% (active) | -1% | 99.3% (active) | 97% (active) | -1% | 98.8% (active) | 99% (active) | 7% | 99.3% (active) | 99% (active) | 4% | 98.9% (active)
CCC1CN2CCc3cc(OC)c(OC)cc3C2CC1CC1c2cc(OC)c(OC)cc2CCN1C(=O)C(Cc1c[nH]c2ccccc12)NC(=O)OC(C)(C)C (stereo not given) | -4% | 97% (active) | 96.8% (active) | -6% | 98% (active) | 88.3% (active) | -5% | 49% | 53% | -13% | 98% (active) | 93.5% (active) | -5% | 98% (active) | 59.5% | -3% | 98% (active) | 93.8% (active)
